From ChEMBL document CHEMBL4513216, “Probing the Open Global Health Chemical Diversity Library for Multistage-Active Starting Points for Next-Generation Antimalarials” (ACS Infect Dis, 2020)
Screen size: about 68,000 compounds; about 2,700 (4%) showed an effect of 50% or more. The sample as a whole holds a higher share of strong results than the screen did.

system: Plasmodium berghei; assay: Screen against P. berghei liver stage (PbLuc), transformed with Luciferase, at 2uM; type: functional, HepG2; conditions: tested at 2 uM

Row | Structure (SMILES) | INHIBITION [%]
1 | Fc1cnc(N2C[C@@H]3C[C@@H](c4nc(C5CC5)cs4)O[C@@H]3C2)nc1 | 3.53
2 | COCC[C@]1(O)CCN(S(=O)(=O)c2ccc(C)cc2OC)C[C@H]1C | 69.67
3 | CN(Cc1cccc(F)c1)C(=O)CN1CCOC(Cn2cccn2)C1 (configuration not stated) | 20.28
4 | COC1CCN(C(=O)CCn2cccn2)CC1 | 26.61
5 | CN(Cc1ccco1)[C@@H]1CN(C(=O)c2ccnnc2)[C@@H]2CCCO[C@H]12 | 7.08
6 | N#Cc1ccc(CNC(=O)NC2CCN(CC(F)F)CC2)cc1 | -39.58
7 | O=C(N[C@@H]1CC[C@@H](N2CCCC2)[C@@H]1O)c1cc2ccccc2[nH]1 | 51.88
8 | Cc1nnc2n1CCN(CCOc1ccccc1)C2 | -55.52
9 | Cc1oncc1C(=O)NCc1cc(=O)n2c(n1)CN(C(C)C)CCC2 | 4.42
10 | Cn1c2ncccc2c(=O)n1CC(=O)NCCC1=CCCCC1 | 54.49
11 | CC(C)=CCN1CCN(C(=O)CSc2ccccn2)[C@H]2CS(=O)(=O)C[C@H]21 | 64.9
12 | COc1ccc(OCc2nc(C(=O)N3CCCNC(=O)C3)co2)cc1 | 22.84
13 | Cc1nc(C2(O)CCCNCC2)sc1CCOc1ccc(Cl)cc1 (configuration not stated) | 25.23
14 | COc1ccc2c(c1)CCN(Cc1cscn1)CC2 | 1.54
15 | COc1ccccc1-c1cc(C(F)(F)F)c2c(C)nn(CC(=O)O)c2n1 | 31.51
16 | Cc1cnn(CCC(=O)N2CCN(C(=O)C3CC3)[C@@H]3CS(=O)(=O)C[C@@H]32)c1 | 59.94
17 | O=C(NCC1CC1)C1CN(C(=O)c2cccnc2)CC12CCOCC2 (configuration not stated) | -1.37
18 | Cn1nnnc1SC1CCN(c2ccccc2Cl)C1=O (configuration not stated) | 4.99
19 | Cc1ccc(CC(=O)N2CCCC(n3ccnc3C(C)C)C2)cn1 (configuration not stated) | 28.65
20 | CCN(CCNC(=O)C1CCN(C(C)=O)CC1)c1ccccc1C | 31.13
21 | CCCn1ncc(CN2C[C@@H]3CCCN3C[C@H]2Cc2ccccc2)c1C | 37.6
22 | CCN(CC)CCN1CC[C@H]2OCC[C@@]2(C(=O)N2CCOCC2)C1 | 41.38
23 | Cc1ccc(-c2cc(CN3CCCC(Cn4cncn4)C3)on2)cc1 (configuration not stated) | -23.18

Row | Structure (SMILES) | INHIBITION [%]
24 | Cc1cccc(C)c1OCC(=O)N1CCOCC1c1ncon1 (configuration not stated) | 29.54
25 | CC[C@@H]1N(Cc2ccc(C)o2)CCC[C@]12CCC(=O)N2CCOC | 33.74
26 | CN(CC(=O)NCCC#N)C(c1ccccc1)c1ccc(F)cc1 (configuration not stated) | 13.11
27 | CNC(=O)c1cccnc1NCc1ccc(-n2cccn2)cc1 | -6.98
28 | CCOc1ccc(Br)cc1C1CCCCN1 (configuration not stated) | -0.44
29 | CCc1csc(C2CCCN(C(=O)C3=NN(CC)C(=O)CC3)C2)n1 (configuration not stated) | 3.9
30 | COc1ccnc(N2C[C@H]3CC[C@@H](C2)N(CC2CC2)C3)n1 | 57.41
31 | CC(C)n1cnc(C2CN(C)c3ccc(C(=O)NC4CCCC4)cc32)n1 (configuration not stated) | 9.36
32 | O=C(NCCc1noc(C2CCCO2)n1)c1cn2ccsc2n1 (configuration not stated) | 40.88
33 | CCCN(C)S(=O)(=O)N1CCCC1c1ccco1 (configuration not stated) | -3.57
34 | O=C(C1CCCO1)N1CCc2ncnc(NC3CCC3)c2CC1 (configuration not stated) | 46.32
35 | CCn1c2c(ccc1=O)CC(N)CC2 (configuration not stated) | 13.38
36 | Cc1cnc(NCc2ccncc2)nc1-c1cnn(C)c1 | 72.34
37 | O=C(c1cccc(CNCC=Cc2ccccc2)c1)N1CCCC1 | 4.49
38 | CN(C)C(=O)CN1CCC2(CCN(C(=O)N(C)C)CC2)C1=O | 54.01
39 | Cn1cnnc1S(=O)(=O)C1CCN(C(=O)c2cccs2)CC1 | 25.55
40 | CC(C)(C)c1nc(CN2CCCC2Cn2cncn2)no1 (configuration not stated) | 45.83
41 | Cc1cc(C(=O)N2CCC3(CC2)CC(c2cccnc2)C(=O)N3)no1 (configuration not stated) | 12.68
42 | CC(C)(C)CN1CCCC(O)(CN2CCc3[nH]ncc3C2)C1=O (configuration not stated) | -92.69
43 | CC(CNC(=O)N1CCC(CO)CC1)Cc1cccs1 (configuration not stated) | 21.24
44 | Cn1cc(N2CC3(CCN(Cc4cccnc4)CC3)OCC2=O)cn1 | 54.44
45 | CC(Nc1ccn(Cc2ccccn2)n1)C(=O)NC(C)(C)C (configuration not stated) | -48.1
46 | O=C(c1cn(CC(=O)N2CCCCCC2)c2ccccc12)C1CC1 | -45.95

Row | Structure (SMILES) | INHIBITION [%]
47 | CCCN(CCOC)C(=O)c1cc(Cn2c(C)nc3ccccc32)[nH]n1 | -8.53
48 | O=C(NCC1CCN(Cc2ccsc2)CC1)NC1CC1 | -18.04
49 | CN1CCN(CCc2ncnn2-c2ccc3c(c2)OCO3)CC1 | 65.76
50 | CCc1nc(CN2CCN(C(=O)c3csnn3)CC2)cs1 | 32.64
51 | C=C(C)C(=O)N1CCC(C(=O)c2cc(C)cnc2N)CC1 | 6.57
52 | c1cc2nccc(CC3CCCN(C4CCOCC4)CC3)c2cn1 (configuration not stated) | 24.56
53 | CNc1cc(C2CCCN2C(=O)CCc2cnn(C)c2C)ccn1 (configuration not stated) | 73.23
54 | CC(C)NC(=O)[C@@]12CCO[C@@H]1CCN(Cc1ccc3c(c1)OCO3)C2 | 50.85
55 | CCc1cnc(CN(C)C2CCN(Cc3nnc(C4CC4)n3C)C2)o1 (configuration not stated) | -11.16
56 | CCCc1cc(N2CCCC2Cn2nc(C)nc2C)n2ncnc2n1 (configuration not stated) | 19.39
57 | CC(C#N)CNS(=O)(=O)c1ccc(Br)c(F)c1 (configuration not stated) | 64.21
58 | CCOC1CCN(CC(=O)Nc2oc(C)c3c(C)n[nH]c(=O)c23)CC1 | 52.52
59 | c1cncc(-c2nccc(CN3CCCC3)n2)c1 | 52.89
60 | Oc1cc(CN2CCCCC2c2cccnc2)nc2c(F)cccc12 (configuration not stated) | 57.75
61 | Cc1ccccc1[C@@H]1CN(Cc2c(C)noc2C)C[C@H]1C(=O)O | -18.65
62 | CCn1nc(C)c2ncnc(N(C)Cc3ccco3)c21 | 46.92
63 | CC(O)CN(C)S(=O)(=O)c1ccc(C#N)cc1F (configuration not stated) | 34.18
64 | c1ccc2c(c1)nc1n2[C@@H](CNCc2nccs2)COC1 | 24.64
65 | Cc1ccc(OCCNC(=O)C(C)n2cncn2)cc1 (configuration not stated) | 42.11
66 | Cc1ccc(CN2C[C@H](OCCN(C)C)[C@H]3COC[C@H]32)o1 | 15.36
67 | CCc1noc(C)c1C(=O)N1CCCN(Cc2csc(C)n2)CC1 | 16.84
68 | COc1c(CNC2CCN(C(=O)C(C)C)CC2)c(C(C)C)nn1C | 11.2
69 | Cc1ccnn1CC(=O)N1CCN(C2CCc3ccccc3C2)CC1 (configuration not stated) | 46.02

Row | Structure (SMILES) | INHIBITION [%]
70 | CC(C)NC(=O)NCc1nnc2n1C(C(=O)N(C)C)CC2 (configuration not stated) | 24.34
71 | COc1cccc(OCC(=O)NS(=O)(=O)c2ccc(Br)s2)c1 | -4.22
72 | Cc1cn(CC(=O)NC2CCC3(CC2)OCCO3)c2ccccc12 | 70.17
73 | Cc1cc(C2CCC2)nc(N2CCN(Cc3nccn3C)CC2)n1 | 35.46
74 | O=C(Cc1ccncc1)N(CCO)CCSc1ccc(Cl)cc1 | 47.2
75 | CCn1nc(CC(C)C)cc1C(=O)NCc1c(C)cc(C)nc1OC | 39.16
76 | CC(=O)c1c(C)nn(CC(=O)Nc2ccc(F)cc2)c1C | -16.43
77 | O=C([C@@H]1CCO[C@@H]2CCN(CC3CC3)C[C@H]21)N1CCCC1 | -16.33
78 | COc1ccccc1C(=O)NC(CC(=O)O)c1cccs1 (configuration not stated) | 24.31
79 | CCn1ncc2c1CCCC2NCc1cc(C)ccc1OC (configuration not stated) | -14.16
80 | Cc1cc(C2CCCN(S(=O)(=O)N(C)C)C2)ccn1 (configuration not stated) | -5.34
81 | NC(=O)COc1ccc(CN2CCNC(C(=O)NC3CC3)C2)cc1Cl (configuration not stated) | 32.69
82 | Cc1ccccc1NC(=O)NCCn1nc(C(F)(F)F)n(C)c1=O | 16.54
83 | CC(NCc1ccc(-c2ccc(F)cc2)o1)c1nnc2n1CCC2 (configuration not stated) | -40.26
84 | COc1cccc(-c2n[nH]cc2CNC2CCN(C3CC3)CC2)c1 | -13.89
85 | Cc1nc(-c2ccccc2)nc2c1CCN(Cc1nccn1C)CC2 | 3.18
86 | O=C1N(CC2CC2)CCC12CCCN(c1ncc(F)cn1)C2 (configuration not stated) | -14.61
87 | Cc1nc(NCC(O)CN2CCCCCC2)c2c(C)noc2n1 (configuration not stated) | 30.87
88 | CC[C@H]1CN(S(=O)(=O)c2ccc(OC)cc2)CC[C@H]1CC(=O)O | 45.73
89 | CN1CCC2(COCc3cnc(N4CCOCC4)nc32)C1 (configuration not stated) | 18.97
90 | CNS(=O)(=O)c1ccc(CNC(=O)C2CN(C)CCO2)cc1 (configuration not stated) | 33.49
91 | CN(Cc1ccco1)Cc1ccccc1CNC(=O)c1cnc[nH]1 | 21.27
92 | COc1cccc(CNCC2CCN(CC(C)O)CC2)c1OC (configuration not stated) | 61.96

Row | Structure (SMILES) | INHIBITION [%]
93 | O=c1cccnn1CC1CN(Cc2ccsc2)Cc2nccn2C1 (configuration not stated) | -0.51
94 | COCCN(C)C[C@@H]1CN(C(=O)c2cccc(C(F)(F)F)c2)C[C@@H]1CO | -20.58
95 | CN(C)S(=O)(=O)N1CCC(c2ccncn2)CC1 | -5.42
96 | CSc1ncccc1C(=O)NCCC(O)c1ccco1 (configuration not stated) | 14.45
97 | CCC(CC)c1cc(CNC(=O)N2CCC(CO)CC2)on1 | -11.8
98 | Cc1cccc(CN2C[C@@H]3CN(C4CCOCC4)C[C@@H]3C2=O)c1 | 6.22
99 | CCN1C(=O)CCCC12CCCN(C(=O)c1ccoc1C)C2 (configuration not stated) | 50.17
100 | COc1c(C2CCCN2C(=O)CCNc2ncccn2)c(C)nn1C (configuration not stated) | 6.89
101 | COCC(NC(=O)c1cnn(C)c1)c1cccc(C(F)(F)F)c1 (configuration not stated) | 31.38
102 | Cc1nn(C)c2ncnc(N3CCCC(OCc4ccccn4)C3)c12 (configuration not stated) | 10.23
103 | O=C(CCn1cccn1)NCCOc1cccc(Cl)c1 | 8.78
104 | O=C(NCCn1cccc1)C1CCC(=O)N(C2CCCC2)C1 (configuration not stated) | 10.75
105 | O=C(CCc1nc(Cl)n[nH]1)N1CCC2(CCCNC2=O)C1 (configuration not stated) | -35.22
106 | Cc1ccc(C(=O)N2CCN(C(=O)Nc3ccccn3)CC2)o1 | 60.93
107 | CS(=O)(=O)c1cn[nH]c1C1CCCCN1C(=O)c1cnccn1 (configuration not stated) | 17.39
108 | CCCC1C=CCN1C(=O)c1cc(COc2ccc3c(c2)OCO3)[nH]n1 (configuration not stated) | 5.15
109 | C/C(=C\c1ccccc1)CN1CCCC(c2nnc3n2CCNCC3)C1 (configuration not stated) | 36.51
110 | Cc1cc(C(=O)N2CCOC[C@H](Oc3cnccn3)C2)c(C(F)(F)F)o1 | 52.91
111 | CC(C)(C)n1nc(C(=O)NC2CCN(CC(N)=O)CC2)cc1C1CC1 | 52.74
112 | CCS(=O)(=O)c1ccc2oc([C@H]3CCN(CC4CCCCC4)C3)nc2c1 | 44.13
